Assay results as given in PubChem BioAssay.
Active and inactive are the calls of the source.

Key:
[1] = anti-His antibody binders, primary screen, artefact control for SMM control protein annotation, biochemical, small-molecule microarray, 635 nm fluorescence (AID 1128); conditions: anti-His Alexa647 antibody binding, higher = more signal;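 note: score merges feature fluorescence with signal-to-noise for each printed compound spot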
[2] = tested on: Human papillomavirus type 1a E7 protein (residues 1-88); test: HPV1a E7 small-molecule binders, primary screen, biochemical, small-molecule microarray, residues 1-88, 635 nm (AID 1129); conditions: small-molecule microarray binding, fluorescence 635 nm; higher = more signal
[3] = biological target: Focal adhesion kinase 1 (Homo sapiens) (UniProt Q05397); test: small-molecule microarray binders of FAK, primary screen, biochemical, 635/667 nm fluorescence, BSA, DTT (AID 1130); conditions: PTK2 binding, 635 nm fluorescence, higher = more signal;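 note: composite of spot emission at 667 nm and signal to noise over triplicate slides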
[4] = tested on: Fibrinogen (Alexa647-labelled); test: fibrinogen binders on compound microarrays, profiling panel, artefact control for SMM control-protein annotation, biochemical, small-molecule microarray, 635/667 nm fluorescence (AID 1131); conditions: fibrinogen-A647 binding fluorescence, higher = more signal;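 note: z-score merges 667 nm fluorescence with per-spot signal-to-noise over triplicate slides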
[5] = biological target: Follistatin (Homo sapiens) (UniProt P19883); test: follistatin binders on small-molecule microarrays, primary screen, biochemical, small-molecule microarray, 635/667 nm fluorescence (AID 1132); conditions: FST binding, 635 nm fluorescence, higher = more signal
[6] = biological target: Fibroblast growth factor 2 (Homo sapiens) (UniProt P09038); test: FGF2 binders on small-molecule microarrays, primary screen, biochemical, small-molecule microarray, 635/667 nm fluorescence (AID 1133); conditions: small-molecule microarray binding, FGF2, fluorescence 635/667; higher = more signal
[7] = mitochondrial membrane potential change in A549 cells, profiling panel, cell-based, JC-1 fluorescence, basal, 24 h, 100 nL (AID 1138); conditions: higher = more signal;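 note: A549 lung adenocarcinoma cells under basal conditions with no added stimulus; test concentration not given here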
Lefty1 = Lefty1 binders on small-molecule microarrays, primary screen, biochemical, small-molecule microarray, 635/667 nm fluorescence (AID 1139); conditions: small-molecule microarray binding, fluorescence 635/667; higher = more signal
[8] = tested on: wheat germ agglutinin (Triticum aestivum), Alexa647-labelled; test: wheat germ agglutinin binders on compound microarrays, profiling panel, artefact control for SMM control-protein annotation, biochemical, small-molecule microarray, 635/667 nm fluorescence (AID 1140); conditions: WGA-A647 binding, 635 nm fluorescence, higher = more signal;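 note: score merges 667 nm feature emission with signal to noise over triplicate slides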
[9] = biological target: Luciferin 4-monooxygenase (Photinus pyralis) (UniProt P08659); test: firefly luciferase enzyme inhibitors, primary screen, biochemical, luminescence, purified enzyme, 2006 set (AID 1141); conditions: SteadyGlo luminescence, 30 min, higher = more signal, called active from +8 up or from −8 down;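 note: cell-free assay with purified firefly luciferase at 100 ng per well in PBS; test concentration not given here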
Chain of Luciferin 4-monooxygenase (Photinus pyralis) (P08659 whole entry, looked up): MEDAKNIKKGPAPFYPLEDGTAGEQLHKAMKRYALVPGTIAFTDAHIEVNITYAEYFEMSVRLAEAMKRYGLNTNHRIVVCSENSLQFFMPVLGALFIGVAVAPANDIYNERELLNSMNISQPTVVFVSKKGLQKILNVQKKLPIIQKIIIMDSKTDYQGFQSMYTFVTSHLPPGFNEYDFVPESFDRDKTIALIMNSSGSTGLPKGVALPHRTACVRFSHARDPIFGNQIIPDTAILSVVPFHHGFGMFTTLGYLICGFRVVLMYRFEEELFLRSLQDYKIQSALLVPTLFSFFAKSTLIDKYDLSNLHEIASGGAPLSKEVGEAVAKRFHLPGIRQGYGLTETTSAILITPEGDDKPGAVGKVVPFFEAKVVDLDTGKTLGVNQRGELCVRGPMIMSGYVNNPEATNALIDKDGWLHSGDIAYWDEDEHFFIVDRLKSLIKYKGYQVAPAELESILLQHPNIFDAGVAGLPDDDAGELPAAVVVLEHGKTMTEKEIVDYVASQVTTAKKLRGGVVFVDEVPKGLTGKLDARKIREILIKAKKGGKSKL

Chain of Follistatin (Homo sapiens) (P19883 whole entry, looked up): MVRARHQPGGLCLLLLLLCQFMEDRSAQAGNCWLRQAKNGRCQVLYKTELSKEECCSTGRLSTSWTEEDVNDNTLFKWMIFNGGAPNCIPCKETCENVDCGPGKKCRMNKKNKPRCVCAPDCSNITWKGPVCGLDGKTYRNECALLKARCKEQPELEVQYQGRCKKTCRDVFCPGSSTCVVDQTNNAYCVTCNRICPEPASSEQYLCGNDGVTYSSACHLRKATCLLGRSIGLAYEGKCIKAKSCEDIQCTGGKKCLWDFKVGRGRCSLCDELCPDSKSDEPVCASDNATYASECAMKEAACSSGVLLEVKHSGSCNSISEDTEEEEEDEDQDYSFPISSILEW
Chain of Focal adhesion kinase 1 (Homo sapiens) (Q05397 whole entry, looked up): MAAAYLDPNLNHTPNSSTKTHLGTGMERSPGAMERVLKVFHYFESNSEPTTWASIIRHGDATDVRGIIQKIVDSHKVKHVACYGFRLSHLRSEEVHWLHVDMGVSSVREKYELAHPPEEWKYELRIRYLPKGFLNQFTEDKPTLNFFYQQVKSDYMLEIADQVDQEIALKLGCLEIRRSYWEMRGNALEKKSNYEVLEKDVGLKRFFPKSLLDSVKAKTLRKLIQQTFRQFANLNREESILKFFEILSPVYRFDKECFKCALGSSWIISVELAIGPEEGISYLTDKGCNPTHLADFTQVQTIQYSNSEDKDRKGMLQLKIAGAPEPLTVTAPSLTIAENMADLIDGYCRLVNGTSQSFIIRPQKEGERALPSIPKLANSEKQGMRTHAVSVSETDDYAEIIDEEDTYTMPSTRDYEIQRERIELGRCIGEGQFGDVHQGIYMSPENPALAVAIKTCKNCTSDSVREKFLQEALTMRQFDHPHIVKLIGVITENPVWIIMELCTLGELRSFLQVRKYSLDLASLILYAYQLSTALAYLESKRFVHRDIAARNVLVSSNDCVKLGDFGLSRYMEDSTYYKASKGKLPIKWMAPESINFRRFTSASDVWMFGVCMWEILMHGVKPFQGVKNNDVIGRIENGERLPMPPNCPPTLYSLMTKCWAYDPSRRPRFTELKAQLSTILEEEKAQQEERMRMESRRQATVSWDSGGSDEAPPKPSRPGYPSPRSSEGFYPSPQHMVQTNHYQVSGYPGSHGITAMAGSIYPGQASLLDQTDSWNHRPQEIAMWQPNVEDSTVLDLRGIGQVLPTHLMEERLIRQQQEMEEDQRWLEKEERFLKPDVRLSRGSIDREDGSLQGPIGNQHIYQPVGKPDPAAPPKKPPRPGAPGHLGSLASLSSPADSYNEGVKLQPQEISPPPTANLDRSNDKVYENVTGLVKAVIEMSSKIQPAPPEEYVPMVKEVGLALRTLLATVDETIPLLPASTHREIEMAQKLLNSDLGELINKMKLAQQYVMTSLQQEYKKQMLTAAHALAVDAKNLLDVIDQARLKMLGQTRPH
Chain of Fibroblast growth factor 2 (Homo sapiens) (P09038 whole entry, looked up): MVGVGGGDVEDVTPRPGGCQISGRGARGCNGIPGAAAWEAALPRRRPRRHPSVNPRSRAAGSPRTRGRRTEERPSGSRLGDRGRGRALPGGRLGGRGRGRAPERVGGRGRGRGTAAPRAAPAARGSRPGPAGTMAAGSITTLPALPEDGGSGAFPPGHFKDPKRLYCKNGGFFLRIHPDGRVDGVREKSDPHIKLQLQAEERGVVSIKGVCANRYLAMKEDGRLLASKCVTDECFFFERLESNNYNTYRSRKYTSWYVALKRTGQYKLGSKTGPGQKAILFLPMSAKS

## COc1ccc([Si](C)(C)[C@H]2[C@H](CC(=O)N3Cc4ccccc4C[C@H]3CO)O[C@@]3(C(=O)N(Cc4ccc(N5C(=O)c6cccc7cccc5c67)cc4)c4ccccc43)[C@@H]2C)cc1
[1]
  composite z-score: 0.33
[2]
  composite z-score: 1.15
[3]
  composite z-score: 1.28
[4]
  composite z-score: 0.405
[5]
  composite z-score: 1.07
[6]
  composite z-score: 1.37
[7]
  z-score: 1.34
Lefty1
  composite z-score: 1.01
[8]
  composite z-score: 0.237
[9]
  z-score: 0.0376 (inactive)

## CCOC(=O)C[C@H]1[C@H](OC(=O)c2ccc(-c3ccccc3)cc2)[C@@H](NC(=O)CC(C)C)c2cc(OCCCO)ccc2N1C(=O)c1ccccc1
[1]
  composite z-score: 0.281
[2]
  composite z-score: 0.453
[3]
  composite z-score: 0.513
[4]
  composite z-score: 0.252
[5]
  composite z-score: 0.249
[6]
  composite z-score: 0.376
[7]
  z-score: 1.23
Lefty1
  composite z-score: 0.369
[8]
  composite z-score: 0.0794
[9]
  z-score: -0.228 (inactive)

## CCCCCN1CC=CC23O[C@@H]4/C=C\CCC(C)OC(=O)C4[C@H]2C(=O)N(CCCCCCO)[C@@H]3C1=O (stereo not given in full)
[1]
  composite z-score: 0.371
[2]
  composite z-score: 0.229
[3]
  composite z-score: 0.0767
[4]
  composite z-score: -1.31
[5]
  composite z-score: 0.0532
[6]
  composite z-score: -0.0946
[7]
  z-score: 1.03
Lefty1
  composite z-score: 0.744
[8]
  composite z-score: -0.65
[9]
  z-score: 0.0812 (inactive)

## O=C1O[C@H](c2ccccc2)[C@H](c2ccccc2)N2[C@H]1[C@@H](C(=O)O)[C@]1(C(=O)Nc3ccc(C#CC4(O)CCCCCC4)cc31)[C@H]2c1ccc(O)cc1
[1]
  composite z-score: 0.401
[2]
  composite z-score: 0.391
[3]
  composite z-score: 0.016
[4]
  composite z-score: -0.132
[5]
  composite z-score: -0.0848
[6]
  composite z-score: -0.201
[7]
  z-score: -0.697
Lefty1
  composite z-score: 0.0963
[8]
  composite z-score: 0.211
[9]
  z-score: -0.828 (inactive)

## [N-]=[N+]=NCc1ccccc1[C@H]1OC(c2ccc(OCCCO)cc2)=N[C@@]1(Cc1ccccc1)C(=O)NCCN1CCOCC1
[1]
  composite z-score: 2.04
[2]
  composite z-score: 1.26
[3]
  composite z-score: 0.514
[4]
  composite z-score: 0.915
[5]
  composite z-score: 1.33
[6]
  composite z-score: 1.63
[7]
  z-score: 1.87
Lefty1
  composite z-score: 0.332
[8]
  composite z-score: 0.531
[9]
  z-score: -3.29 (inactive)

## O=C1O[C@H](c2ccccc2)[C@H](c2ccccc2)N2[C@H]1[C@@H](C(=O)N1CCCCCCC1)[C@]1(C(=O)Nc3ccc(C#CC4(O)CCCCCC4)cc31)[C@H]2c1ccccc1OCCO
[1]
  composite z-score: 2.25
[2]
  composite z-score: 1.35
[3]
  composite z-score: 3.94
[4]
  composite z-score: 0.713
[5]
  composite z-score: 1.62
[6]
  composite z-score: 0.121
[7]
  z-score: 0.589
Lefty1
  composite z-score: 1.92
[8]
  composite z-score: 1.71
[9]
  z-score: 1.03 (inactive)

## C=CCC(OC(C)=O)[C@@H]1[C@@H](N(Cc2cccc3ccccc23)C(=O)Cc2ccc(F)cc2)c2cc(OCCCO)ccc2N1C(=O)c1ccc(-c2ccccc2)cc1 (stereo not given in full)
[1]
  composite z-score: -0.517
[2]
  composite z-score: -0.0075
[3]
  composite z-score: 0.365
[4]
  composite z-score: 0.674
[5]
  composite z-score: -0.0679
[6]
  composite z-score: 0.292
[7]
  z-score: 0.577
Lefty1
  composite z-score: -0.62
[8]
  composite z-score: 0.507
[9]
  z-score: -0.403 (inactive)

## COCCOC(=O)N1C(=O)[C@@]2(c3ccccc31)[C@H](c1ccccc1OCCO)N1[C@H](c3ccccc3)[C@H](c3ccccc3)OC(=O)[C@H]1[C@@H]2C(=O)N1CCCCCCC1
[1]
  composite z-score: 0.703
[2]
  composite z-score: 1.32
[3]
  composite z-score: 3.01
[4]
  composite z-score: 0.995
[5]
  composite z-score: 1.53
[6]
  composite z-score: 1.55
[7]
  z-score: -0.0428
Lefty1
  composite z-score: 1.71
[8]
  composite z-score: 1.63
[9]
  z-score: -0.507 (inactive)

## C=CCC(OC(C)=O)[C@@H]1[C@@H](N(Cc2ccc(-c3cccc(C(F)(F)F)c3)o2)C(=O)Cc2ccc(OC)cc2)c2cc(OCCCO)ccc2N1C(=O)Cc1ccc2ccccc2c1 (stereo not given in full)
[1]
  composite z-score: 0.083
[2]
  composite z-score: -1.39
[3]
  composite z-score: -0.368
[4]
  composite z-score: 0.226
[5]
  composite z-score: 0.131
[6]
  composite z-score: -0.501
[7]
  z-score: -0.451
Lefty1
  composite z-score: -0.27
[8]
  composite z-score: -0.0571
[9]
  z-score: 0.149 (inactive)

## CCCNC(=O)[C@@]1(Sc2ccc(C)cc2)CC(=O)N(C(C)C)[C@@H]1c1ccc(CO)cc1I
[1]
  composite z-score: -0.139
[2]
  composite z-score: -0.435
[3]
  composite z-score: -0.288
[4]
  composite z-score: -0.678
[5]
  composite z-score: -1.21
[6]
  composite z-score: -1.5
[7]
  z-score: 0.794
Lefty1
  composite z-score: -1.96
[8]
  composite z-score: -0.831
[9]
  z-score: -0.121 (inactive)

## C=CCNC(=O)[C@H]1[C@@H]2C(=O)O[C@@H](c3ccccc3)[C@@H](c3ccccc3)N2[C@@H](c2ccc(O)cc2)[C@]12C(=O)N(C(=O)OCCOC)c1ccc(C#CCC(C(=O)OC)C(=O)OC)cc12
[1]
  composite z-score: 0.724
[2]
  composite z-score: 1.13
[3]
  composite z-score: 0.439
[4]
  composite z-score: 0.858
[5]
  composite z-score: 1.32
[6]
  composite z-score: 1.5
[7]
  z-score: -1.74
Lefty1
  composite z-score: 0.836
[8]
  composite z-score: 0.856
[9]
  z-score: 0.315 (inactive)

## O=C1[C@@H]2[C@@H](CC(COc3ccccc3)=C3[C@@H](CCc4ccccc4)OB(O)C[C@@H]32)C(=O)N1Cc1ccccc1
[1]
  composite z-score: -0.147
[2]
  composite z-score: 0.871
[3]
  composite z-score: 0.034
[4]
  composite z-score: 0.0907
[5]
  composite z-score: 0.445
[6]
  composite z-score: 0.161
[7]
  z-score: 1.83
Lefty1
  composite z-score: 0.212
[8]
  composite z-score: 0.344
[9]
  z-score: -1.06 (inactive)

## O=C1OCC=C[C@H]2OC34C=CCN(c5ccc6ccccc6c5)C(=O)[C@H]3N(CCCCCO)C(=O)[C@@H]4[C@@H]12 (stereo not given in full)
[1]
  composite z-score: 0.0997
[2]
  composite z-score: -0.381
[3]
  composite z-score: 1.05
[4]
  composite z-score: -0.639
[5]
  composite z-score: -1.38
[6]
  composite z-score: -1.42
[7]
  z-score: -0.164
Lefty1
  composite z-score: -1.23
[8]
  composite z-score: 0.129
[9]
  z-score: -0.397 (inactive)

## COc1ccc([Si](C)(C)[C@@H]2[C@@H](CCn3cc([C@H](O)c4ccccc4)nn3)O[C@]3(C(=O)N(Cc4cccc(N5C(=O)c6cccc7cccc5c67)c4)c4ccccc43)[C@H]2C)cc1
[1]
  composite z-score: 0.195
[2]
  composite z-score: -0.34
[3]
  composite z-score: -0.426
[4]
  composite z-score: -0.759
[5]
  composite z-score: -0.0585
[6]
  composite z-score: -0.758
[7]
  z-score: 0.794
Lefty1
  composite z-score: 0.199
[8]
  composite z-score: -0.228
[9]
  z-score: 0.148 (inactive)
